Sampled rows, rich in hits. Any-hit rate of the full collection: about 3.7%.
Wnt act: Wnt/beta-catenin pathway activators, primary screen, cell-based, plate reader, single point. AID 743398, 2014. Wnt/beta-catenin reporter cell assay, activator. actives 1.2% (n = 300,000). activation, % at 9.35 µM; in the data active = activation above about 30%, passing the limit was not always enough; inconclusive = no clear call, values can overlap the other calls;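 note: 0% = neutral control wells and 100% = positive control wells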
esBAF inh: Bmi1 luciferase reporter increase in mESCs, primary screen, esBAF inhibitor project, mouse ES cells, Bmi1 luciferase knock-in, single point | reporter increase, % at 12.5 µM | 24 h; 100% = twice the neutral-well signal | actives 2% (n = 350,000); in the data active = activation above about 40%; inconclusive = no clear call, values can overlap the other calls;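 note: 0% = median of the plate's neutral control wells and 100% = double that signal; a rise in the Bmi1 reporter signal indicates esBAF inhibition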
MITF TRPM1 HTS: activators of MITF-driven TRPM1 promoter reporter, primary screen, cell-based, SK-MEL-5, luciferase, single point | SK-MEL-5 TRPM1-promoter luciferase, 24 h; % of positive control, neutral wells = 0 | activation, % at 12.5 µM | actives 0.75% (n = 300,000) | AID 588334, 2011;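 active = mean activation of at least 80% with every replicate also reaching 80%; inconclusive = mean reaches 80% but some replicate falls short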;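 note: 0% = neutral control wells and 100% = parthenolide positive control wells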
rRNA inh HTS: reduced GFP signal of wild-type E. coli, primary screen, bacterial rRNA inhibitor project, GFP/RFP fluorescence, OD600, single point; GFP signal change (wild-type ribosome), % (no concentration beside the values); E. coli WT GFP vs humanized-ribosome RFP mutants, 24 h; active compounds read low; DMSO median 0, no signal -100; AID 720706, 2013; actives 1.6% (n = 350,000);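 active = significant combined selectivity score with lowered wild-type GFP, culture density cut under 30%, mutant RFP and density less affected; inactive = any of these conditions unmet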
AF4-AF9 inh: inhibitors of AF4 peptide binding to AF9, primary screen, biochemical, AlphaScreen, biotin-AF4 peptide, FLAG-AF9, single point | inhibition, % at 10 µM | actives 0.47% (n = 350,000) | Protein AF-9 (Homo sapiens), P42568;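 active = every replicate reaching a set inhibition limit, whatever the replicate mean, cut at about 25% in these data; inconclusive = mean inhibition reaches that limit but some replicates miss it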;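 note: 0% = plate neutral control median and 100% = total signal loss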
Target sequence (P42568 whole entry, looked up): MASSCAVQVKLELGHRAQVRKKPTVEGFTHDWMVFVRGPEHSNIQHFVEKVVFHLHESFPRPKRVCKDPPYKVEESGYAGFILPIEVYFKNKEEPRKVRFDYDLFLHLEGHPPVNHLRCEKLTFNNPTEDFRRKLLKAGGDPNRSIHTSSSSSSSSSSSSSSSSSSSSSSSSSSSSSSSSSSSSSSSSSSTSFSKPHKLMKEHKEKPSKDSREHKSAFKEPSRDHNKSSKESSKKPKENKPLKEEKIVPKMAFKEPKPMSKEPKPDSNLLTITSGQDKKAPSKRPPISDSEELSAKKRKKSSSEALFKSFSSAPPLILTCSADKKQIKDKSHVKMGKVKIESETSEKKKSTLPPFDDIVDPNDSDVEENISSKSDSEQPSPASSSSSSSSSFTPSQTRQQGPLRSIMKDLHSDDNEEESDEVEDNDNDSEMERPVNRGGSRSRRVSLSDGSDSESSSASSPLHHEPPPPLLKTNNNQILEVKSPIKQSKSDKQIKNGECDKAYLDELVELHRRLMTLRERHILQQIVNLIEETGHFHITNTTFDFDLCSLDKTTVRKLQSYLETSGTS
Starred values were filed as active, the others as inactive; ? = inconclusive; / = no result given.

SMILES	Wnt act	esBAF inh	MITF TRPM1 HTS	rRNA inh HTS	AF4-AF9 inh
Cn1cc(Cl)c(C(=O)OCC(=O)Nc2nc(-c3ccc(Br)cc3)cs2)n1	26	61*	75	/	/
COc1ccc2nc(SC(C)C(=O)NC3(C#N)CCCCC3)[nH]c2c1 (stereo not drawn)	-2	20	4	/	1
Cc1ccc2cc(/C=C/C(=O)c3ccco3)c(Cl)nc2c1	60*	/	/	-15	1
Cc1ccc(-c2nc3ccccc3nc2NN)cc1	44*	/	/	1	2
NS(=O)(=O)c1ccc(NC(=O)C2Cc3ccccc3CN2C(=O)c2ccco2)cc1 (stereo not drawn)	-1	0	/	2	-4
O=[N+]([O-])c1ccc(O)c(C=Nc2ccc3c(c2)OCO3)c1	34*	41*	7	7	3
COc1cccc(C(=O)/C=C/Nc2cc(C)ccc2O)c1	/	63*	64	/	/
O=C(NC1Cc2ccccc2C1)[C@@H]1[C@@H](CO)[C@@H]2Cn3c(ccc(C4=CCCCC4)c3=O)[C@H]1N2	/	1	/	-3	-1
CN(C)c1ccc(C=Cc2ccnc3ccccc23)cc1N	39*	-10	/	-51	15
CO[C@H]1CC[C@H]2CCN(C)C(=O)[C@H](C)[C@@H](OC)CN(C)C(=O)c3cc(C#N)ccc3OC[C@@H]1O2	/	-1	/	3	8
O=C(Nc1ccccc1-c1ccccc1)c1ccc(=O)[nH]n1	-2	43*	56	-4	0
CCOC(=O)c1c(C)[nH]c(N=Nc2ccccc2)c1C	/	89*	71	/	/
CCc1ccccc1NC(=O)CSc1nc2cc(C(=O)NCC3CCCO3)ccc2c(=O)n1CC1CCCO1 (stereo not drawn)	-2	2	/	-1	-16
Cc1ccc(NC(=O)Nc2cccs2)c(Cl)c1	55*	/	47	/	/
Cc1onc(-c2ccccc2)c1C(=O)N1CCC(CO)(Cc2ccccc2)CC1	-1	2	5	-3	4
Nc1nc(=S)ss1	2	4	5	-13*	-8
Brc1ccc(-c2nnc(SCCC3OCCCO3)o2)cc1	/	27	33	/	/
CCNC(=O)N(C)[C@H]1C[C@H]2c3[nH]c4c(-c5ccccc5)cccc4c3CCN2C(=O)[C@H]1[C@H](C)O	0	/	/	-34	/
COc1ccccc1CNC(=O)C[C@H]1CC[C@@H]2[C@H](COC[C@H](O)CN2C(=O)Nc2ccc(Cl)cc2)O1	/	43*	/	-41	1
Cc1ccc(CNC(=O)CN(C)S(=O)(=O)c2cnc[nH]2)cc1	0	/	8	/	/
COc1ccc(-c2nnc(SCC(=O)Nc3cccc(Cl)c3)o2)cc1	46*	33	/	/	/
c1ccc(-c2ccc(OCCOCCn3cncn3)cc2)cc1	/	62*	68	/	/
C/C(=N\NC(=O)c1ccc(O)cc1)c1ccc2c(c1)OCCO2	-1	27	31	5	1
Cc1cc(Cl)c2oc(C(=O)NCCC3CCCCO3)c(C)c2c1 (stereo not drawn)	25	?	95*	-50	-2
N/C(=N\OC(=O)c1cccnc1)c1ccccc1Cl	9	74*	17	10	-2
SMILES	Wnt act	esBAF inh	MITF TRPM1 HTS	rRNA inh HTS	AF4-AF9 inh
Cc1ccc(CSCC(=O)NCc2ccc3c(c2)OCO3)cc1	2	/	/	-23*	3
COc1ccc(-c2nnc(NC(=O)c3ccco3)s2)cc1	13	16	32	2	-7
O=C(Nc1cccc(C(=O)Nc2cccc(Br)c2)c1)c1ccccc1	2	4	31	-23	-3
Cc1ccc(-c2nnc(SCC(=O)Nc3ccccc3F)o2)cc1	-11	-80	-76	9	-11
O=C1N(Cc2cccc(Cl)c2)C[C@@H]2C[C@@H](c3ccccn3)N3CCC[C@@]123	33*	0	-2	7	5
CN(CC(=O)NCc1ccc(F)cc1)S(=O)(=O)c1ccc(Br)s1	2	5	-2	-22*	-1
CCOc1ccc(-c2cc(C(=O)NCc3ccc(F)cc3)[nH]n2)c(C)c1	1	2	/	2	-3
O=C(NCCC1=CCCCC1)c1cnc2n(c1=O)CCS2	13	46*	0	/	/
CCN1CCN(c2ccc(NC(=O)c3ccco3)cc2)CC1	16	/	86*	8	-2
N/C(=N\OC(=O)COc1ccc2ccccc2c1)c1ccccn1	36*	103*	56	/	/
COc1ccc(/C=C/c2cc(O)cc(O[C@@H]3O[C@H](CO)[C@@H](O)[C@H](O)[C@H]3O)c2)cc1O	72*	-25	/	-2	-3
Cc1cc(N2CCOCC2)ccc1/C=C1\SC(=O)N(C(C)C)C1=O	-4	2	59	/	/
O=C(O)/C=C/C(=O)Nc1ccc2c(c1)C(=O)c1ccccc1C2=O	50*	/	18	-35*	/
CCOC(=O)c1ccc2nc(C)c(CC)c(Cl)c2c1	/	26	22	-10	-2
Oc1c(N=NC(=S)Nc2ccccc2F)c2ccccc2n1Cc1ccccc1	-2	-6	-21	10	11
Cc1ccc2nc(NC(=O)CS(=O)(=O)Cc3ccccc3)sc2c1	40*	6	16	3	-30
Oc1ccc(-c2nc3ccccc3s2)cc1	47*	-29	46	-28	-11
CCOc1ccc(NC(=O)Cc2ccccc2)cc1	35*	66*	83*	/	/
CN(C(=O)c1ccco1)c1nc(-c2ccccc2)cs1	19	44*	130*	-5	-1
COc1ccc(-c2nn(-c3ccccc3)cc2C(=O)O)cc1	-2	6	4	-6	2
Cc1nc(C(C)NC(=O)c2cc(COc3ccc(C)c(C)c3)on2)c(C)s1 (stereo not drawn)	-1	73*	79	24	-1
CCC(=O)N(C)C[C@@H]1Oc2ncc(-c3ccc(C(=O)N(C)C)cc3)cc2C(=O)N([C@@H](C)CO)C[C@@H]1C	/	-2	/	6	-2
CC(C)(C)CNC(=O)c1cc2c(Br)ccc(Br)c2nc1N	-1	/	/	0	0
Cc1ccccc1Nc1nc(N)nc(COC(=O)/C=C/c2ccco2)n1	-1	/	-1	17	-1
C[C@H]1CN([C@@H](C)CO)C(=O)c2cccc(NS(=O)(=O)c3cccs3)c2O[C@@H]1CN(C)C(=O)Nc1ccc(C(F)(F)F)cc1	/	-2	/	/	-1
Cc1ccc(S(=O)(=O)N2CCCOC2CNC(=O)C(=O)NC2CCCC2)cc1 (stereo not drawn)	1	/	-10	2	-16
O=C(COc1ccc(Br)cc1)c1ccc2c(c1)CCCC2	/	14	10	/	/
Oc1ccc(/C=N/Nc2ccc3ccccc3c2)c(O)c1	5	9	3	-32*	5
Cc1c(CC(=O)NCCCC(=O)O)c(=O)oc2c(C)c3oc4c(c3cc12)CCCC4	-4	-5	5	-28	2

Compound activity: PubChem BioAssay, Broad Institute
